Source: paper PMC5540273 (PLoS ONE, 2017)

test system: T1, RSK1(Kin.Dom.2-C-terminal); conditions: concentration: 1 μM, replicates: in singlicate; n = 1
T1 construct: gene RPS6KA1
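Further: KINOMEscan kinase panel screen.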

Row | Structure (SMILES) | %Inh [%]
1 | O=C(Nc1n[nH]c2nc(-c3ccco3)c(Br)cc12)C1CCN(Cc2ccccc2)C1.O=C(O)[C@H](O)[C@@H](O)C(=O)O (stereo not shown) [SB-742034] | 0
2 | Cn1cnc2c(N)ncnc21 [SKF-97623] | 100
3 | COc1ccc(Nc2nccc(-c3ccc(NC(=O)c4cc5cc(F)ccc5[nH]4)cc3)n2)cc1 [GSK1229496] | 36
4 | CNC(=O)c1ccc(C)c(-n2c(C)cc(OCc3ccc(F)cc3F)c(Br)c2=O)c1 | 0
5 | Nc1nccc(-c2c(-c3ccc(F)cc3)ncn2C2CCN(Cc3ccccc3)CC2)n1 [SB-219980] | 41
6 | Cc1ccc(NC(=O)Nc2ccccc2)cc1-c1ccc(C(=O)Nc2ccncc2)cc1 [GSK1398471] | 10
7 | Fc1ccc(-c2nc[nH]c2-c2ccncc2)cc1 [SB-217360] | 47
8 | CC(C)c1cc(-c2ccc3c(N)n[nH]c3c2)nc(N)n1 [GSK2250882] | 0
9 | Fc1ccc(-c2nc3n(c2-c2ccncc2)CCS3)cc1 [GI98581] | 22
10 | CCc1ccc(-c2ccc3c(c2)-c2n[nH]cc2S(=O)(=O)N3C)cc1 | 30
11 | COc1ccc(CSc2nnc(-c3ccc4c(c3)CCO4)o2)cc1 | 0
12 | CSc1ccc(-c2nc3n(c2-c2ccncc2)CCC3)cc1 [SKF-105561] | 62
13 | COc1cccc(NC(=O)Nc2ccc(C)c(-c3ccc(C(=O)Nc4ccncc4)cc3)c2)c1 [GSK1398474] | 0
14 | O=c1cc(N2CCOCC2)nc2n(Cc3cccc(Cl)c3Cl)c3ccccc3n12 [GSK2299009] | 5
15 | COC(=O)c1cccc(NC(=O)NC2CCN(c3ccnc(Nc4ccc(F)cc4)n3)C2)c1 (stereo not shown) [GSK1379725] | 0
16 | O=C(Nc1n[nH]c2nc(-c3cccs3)c(Br)cc12)C1CC1 [SB-735297] | 0
17 | CC(=O)c1c(C)c2cnc(Nc3ccc(N4CCNCC4)cn3)nc2n(C2CCCC2)c1=O | 0
18 | CN1c2ccc(-c3ccc(C(N)=O)cc3)cc2-c2[nH]ncc2S1(=O)=O | 47
19 | CNc1cc(-c2ccc3c(N)n[nH]c3c2)nc(N)n1 [GSK2224810] | 26

Row | Structure (SMILES) | %Inh [%]
20 | Cn1cncc1C(=O)NC1CCN(c2ccnc(Nc3ccc(F)cc3)n2)C1 (stereo not shown) [GSK1379717] | 12
21 | Cn1cncc1-c1cc2c(Nc3ccc(OCc4ccccc4)cc3)ncnc2cn1 [GW281179] | 0
22 | COc1ccc(-c2coc3ccc(-c4nnc(C)o4)cc23)cc1 | 4
23 | Cc1ccc(NC(=O)Nc2ccc(Cl)cc2)cc1-c1ccc(C(=O)Nc2ccncc2)cc1 [GSK1398472] | 0
24 | CC(=O)c1c(C)c2cnc(Nc3ccn(C)n3)nc2n(C2CCCC2)c1=O | 4
25 | COc1ccc(Nc2nccc(N3CCC(NC(=O)c4cc5ccccc5s4)C3)n2)cc1 (stereo not shown) [GSK1379738] | 4
26 | Cc1nccc(-c2c(-c3ccc(F)cc3)ncn2CCCN2CCOCC2)n1.Cl [SB-282975] | 5
27 | CC[C@@H]1CO[C@H](C(=O)Nc2ccccc2)CN1c1cc(-c2ccc3c(N)n[nH]c3c2)nc(NC)n1 [GSK2376236] | 31
28 | NS(=O)(=O)c1cccc(N/C=C2\C(=O)Nc3ccc(S(=O)(=O)Cc4c(Cl)cccc4Cl)cc32)c1 [GSK398099] | 100
29 | Nc1cccc(-c2ccc3c(N)n[nH]c3c2)n1 [GSK2192730] | 21
30 | CCCCc1nn2ncccc2c1-c1ccnc(NC2CC2)n1 [GW684374] | 28
31 | CNc1nc(-c2ccc3c(N)n[nH]c3c2)cc(N2C[C@@H](C(=O)NC3CCCCC3)OC[C@H]2C)n1 [GSK2375584] | 19
32 | COc1cccc(C2=C(Nc3cc(Cl)c(O)c(Cl)c3)C(=O)NC2=O)c1 [SB-390767] | 0
33 | COc1ccc(CSc2nnc(-c3ccc4ncsc4c3)o2)cc1C(F)(F)F | 0
34 | Cc1c(Cn2c(C)c(C)n3c(=O)cc(N4CCOCC4)nc23)cccc1C(F)(F)F [GSK2328680] | 0
35 | CNc1nc(-c2ccc3c(N)n[nH]c3c2)cc(N2C[C@@H](C(=O)Nc3ccccc3)CC[C@H]2C)n1 [GSK2298859] | 0
36 | Cc1ccccc1-c1cc(-c2c[nH]nc2-c2ccccn2)ccn1 [GW680061] | 14
37 | COc1ccc(Nc2nccc(NCCNC(=O)Nc3cc(C)ccc3C)n2)cc1 [GSK1379899] | 0
